AmpC inh detg: inhibitors of E. coli AmpC beta-lactamase with detergent | AmpC hydrolysis of nitrocefin, absorbance 480 nm, 0.01% Triton | Potency, µM (titrated, usually from 114 µM), most hits filed as inhibitors | 370,000 compounds, 0.041% hits | AID 485294; further: nearly all actives have a fitted effect of over 25% in size
Target sequence (P00811 whole entry, looked up): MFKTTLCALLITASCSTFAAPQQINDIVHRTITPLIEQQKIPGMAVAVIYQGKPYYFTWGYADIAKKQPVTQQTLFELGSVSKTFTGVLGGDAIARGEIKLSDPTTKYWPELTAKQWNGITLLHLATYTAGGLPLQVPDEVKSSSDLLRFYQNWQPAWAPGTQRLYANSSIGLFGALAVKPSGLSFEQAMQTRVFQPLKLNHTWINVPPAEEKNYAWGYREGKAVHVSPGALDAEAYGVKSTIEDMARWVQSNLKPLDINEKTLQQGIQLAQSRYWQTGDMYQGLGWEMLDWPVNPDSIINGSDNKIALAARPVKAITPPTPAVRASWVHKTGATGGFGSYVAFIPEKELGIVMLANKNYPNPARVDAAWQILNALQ
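AmpC (5.3 nM in the dispensed reagent) in 20 mM phosphate pH 7.0 with 0.01% (detergent screen) or 0.0001% Triton X-100 was preincubated with compounds for 15 min at room temperature. Nitrocefin was then added from an 800 uM solution, and hydrolysis was followed at 480 nm.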
AmpC no deterg: inhibitors of E. coli AmpC beta-lactamase without detergent. Potency, µM (series often up to 57.1 µM), most hits filed as inhibitors. AmpC nitrocefin hydrolysis, absorbance 480 nm, 0.0001% Triton. 330,000 compounds, 0.52% hits. AID 485341; further: nearly all actives have a fitted effect of over 20% in size
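AmpC (5.3 nM in the dispensed reagent) in 20 mM phosphate pH 7.0 with 0.01% (detergent screen) or 0.0001% Triton X-100 was preincubated with compounds for 15 min at room temperature. Nitrocefin was then added from an 800 uM solution, and hydrolysis was followed at 480 nm.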
Vaccinia mCherry: inhibitors of vaccinia virus infection (mCherry reporter signal); Vaccinia virus mCherry reporter infection, fluorescence; Potency, µM (highest dose often 36.5 µM), actives largely listed as inhibitors; 310,000 compounds, 0.63% hits; AID 720579; calls by dose curve; tested in A549 cells; further: nearly all actives have a fitted effect of over 35% in size
SARS PLpro yeast: SARS-CoV PLP inhibition in yeast; 330,000 compounds, 0.19% hits; AID 485353; Potency, µM (highest dose often 32.9 µM), actives largely listed as activators; S. cerevisiae expressing SARS-CoV PLpro, growth rescue; calls by dose curve; further: nearly all actives have a fitted effect of over 55% in size
VACV Venus inh: inhibitors of vaccinia virus (Venus reporter); Vaccinia virus Venus reporter expression, fluorescence; Potency, µM (doses to about 36.5 µM), most hits filed as inhibitors; 330,000 compounds, 0.46% hits; AID 720580; calls by dose curve; tested in A549 cells; further: nearly all actives have a fitted effect of over 30% in size
Hits are given with their value; [ ] = dose if it differs, or a comment. Hits are enriched below; roughly 1.3% of the tested compounds scored in any of these assays. Unless noted, the call rests on the fitted dose curve; in most records, active means well fitted curve in the direction sought with a large enough effect; inconclusive means small, poorly fitted or top-dose-only effect, or another doubt; inactive means no such curve, though single readings can be large; an effect the other way counts as inactive or inconclusive.

`O=C1C(Cl)=C(N2CCC(C(=O)O)CC2)C(=O)c2ccccc21` gave AmpC inh detg inactive, AmpC no deterg inactive and SARS PLpro yeast inactive.
`CC(C)OCc1cc(CN2CCN(c3ccccc3)CC2)c(O)c2ncccc12` gave AmpC inh detg inactive, Vaccinia mCherry 11.2µM and VACV Venus inh inconclusive.
Cc1ncc2c(c1CNC(=O)c1ccc3c(c1)OCO3)CCN(C(=O)c1cccc(-n3cccn3)c1)C2 was read as Vaccinia mCherry inactive and VACV Venus inh inactive.
Screening CCOC(=O)Cn1c(=O)oc2cc(S(=O)(=O)N3CCn4c3nc3ccccc34)ccc21 returned AmpC inh detg inactive, AmpC no deterg 22µM, Vaccinia mCherry inactive, SARS PLpro yeast inactive and VACV Venus inh inactive.
`C=C1CCC[C@]2(C)C[C@H]3OC(=O)C(CNC(CC)CO)[C@H]3CC12` (some centres not stated) gave AmpC inh detg inactive, AmpC no deterg inactive, Vaccinia mCherry 7.08µM, SARS PLpro yeast inactive and VACV Venus inh 7.08µM.
For COc1cccc(-c2nc3cc(SC)ccc3cc2CN(C(=O)c2csc(C)n2)C2CC2)c1 the results were Vaccinia mCherry inactive and VACV Venus inh inactive.
O=C(NCC1Cc2cccc(-c3ccccn3)c2O1)c1cnn2cccnc12 (configuration not stated) was read as Vaccinia mCherry inactive and VACV Venus inh inactive.
For Cc1ccc(S(=O)(=O)Nc2ccccc2-c2ccccc2NS(=O)(=O)c2ccc(C)cc2)cc1 the results were AmpC inh detg inactive, AmpC no deterg inactive, SARS PLpro yeast inactive and VACV Venus inh inactive.
CO[C@H]1[C@H](NC(=O)c2ccsc2)c2ccccc2C12CCN(Cc1cc3ccccc3o1)CC2 was read as Vaccinia mCherry inactive and VACV Venus inh inactive.
O=[N+]([O-])c1ccc(N/N=C/c2cccc(O)c2O)cc1 was read as AmpC inh detg inactive, AmpC no deterg 17.8µM, Vaccinia mCherry inactive, SARS PLpro yeast inactive and VACV Venus inh inactive.
Screening OC[C@H]1O[C@@H](n2cnc3c(NCc4ccco4)ncnc32)[C@H](O)[C@@H]1O returned Vaccinia mCherry 10µM and VACV Venus inh inconclusive.
For COc1ccc(N=C(N)SCc2ccccn2)cc1 the results were AmpC inh detg inactive, AmpC no deterg inactive, Vaccinia mCherry 11.2µM, SARS PLpro yeast inactive and VACV Venus inh 11.2µM.
Cc1nc(NC(=O)c2ccc(OCC(C)C)cc2)sc1Cc1ccc2c(c1)OCO2 was read as AmpC inh detg inactive, AmpC no deterg inactive, Vaccinia mCherry inactive, SARS PLpro yeast inactive and VACV Venus inh inactive.
Screening Cc1ccc(NS(=O)(=O)c2ccc3c(c2)NC(=O)CCS3)cc1C returned AmpC inh detg inactive, AmpC no deterg inactive, Vaccinia mCherry inconclusive, SARS PLpro yeast inactive and VACV Venus inh 0.89µM.
Screening Cc1cc(C)cc(C(=O)Nc2ccc(N3CCCC3)cc2)c1 returned AmpC inh detg inactive, AmpC no deterg inactive[2.29 µM], Vaccinia mCherry inactive, SARS PLpro yeast inactive and VACV Venus inh inactive.
`Cc1cc(NCCCCCCCNc2cc(C)nc3cc([N+](=O)[O-])ccc23)c2ccc([N+](=O)[O-])cc2n1` gave Vaccinia mCherry inconclusive and VACV Venus inh 10µM.
`COc1ccc(-c2cc(C)cc3c2OC(CNC(=O)c2cc(C(C)C)on2)C3)nn1` (configuration not stated) gave Vaccinia mCherry inactive and VACV Venus inh inactive.
Screening O=C(O)Cn1cc2c(n1)CCCC2 returned AmpC inh detg inactive, AmpC no deterg inactive, SARS PLpro yeast inactive and VACV Venus inh inactive.
COc1cccc(CN2CCCC(c3nc(-c4ccncc4)ncc3-c3ccccc3C)C2)c1O (configuration not stated) was read as Vaccinia mCherry inactive and VACV Venus inh inactive.
Screening O=C(Nc1ccccc1)NC1(C(=O)NCc2cccs2)CCCCC1 returned AmpC inh detg inactive, AmpC no deterg 0.141µM, Vaccinia mCherry inactive, SARS PLpro yeast inactive and VACV Venus inh inactive.
For N[C@H](C(=O)O)[C@@H]1CC(Cl)=NO1 the results were Vaccinia mCherry 2µM and VACV Venus inh inconclusive.
C[C@H]1CN([C@@H](C)CO)C(=O)Cc2cc(NS(C)(=O)=O)ccc2O[C@@H]1CN(C)Cc1ccc(Cl)c(Cl)c1 was read as AmpC no deterg inactive, Vaccinia mCherry inactive, SARS PLpro yeast inactive and VACV Venus inh inactive.
`Nc1ncnc2c1ncn2C1O[C@H](CO)[C@@H](O)[C@@H]1O` (some centres not stated) gave AmpC inh detg inconclusive, AmpC no deterg inactive, Vaccinia mCherry inactive and VACV Venus inh inactive.
O=C1C(NS(=O)(=O)c2cccs2)=C(N2CCOCC2)C(=O)c2ccccc21 was read as AmpC inh detg inactive, AmpC no deterg inactive, Vaccinia mCherry inconclusive, SARS PLpro yeast inactive and VACV Venus inh inactive.
`CCC(=O)Nc1nc(-c2ccc3c(c2)OCCO3)cs1` gave AmpC inh detg inconclusive, AmpC no deterg 40µM, Vaccinia mCherry inactive, SARS PLpro yeast inactive and VACV Venus inh inactive.
For O=C(c1ccco1)N1CCN(C2CN(CCc3ccccc3)S(=O)(=O)C2)CC1 (configuration not stated) the results were Vaccinia mCherry inactive and VACV Venus inh inactive.
Screening COc1ccc(NC(=O)/C(Cl)=C(/Cl)S(=O)(=O)Cc2ccccc2)cn1 returned AmpC inh detg inactive, AmpC no deterg inactive, SARS PLpro yeast inactive and VACV Venus inh 22.4µM.
For Cn1c2cc(B(O)O)sc2c2cnn(Cc3c(F)cccc3F)c(=O)c21 the results were AmpC inh detg 2.51µM, AmpC no deterg 5.62µM and SARS PLpro yeast inactive.
Cn1c2cc(Br)sc2c2cnn(Cc3ccc(F)cc3F)c(=O)c21 was read as AmpC inh detg inconclusive, AmpC no deterg inactive and SARS PLpro yeast inactive.
`N#Cc1c(NC(=O)CSc2ncnc3sccc23)oc(-c2ccco2)c1-c1ccco1` gave AmpC inh detg inactive, AmpC no deterg 1.78µM, Vaccinia mCherry inactive, SARS PLpro yeast inactive and VACV Venus inh inactive.
O=C(c1ccco1)N1CCN(C(=O)c2[nH]c(C(F)(F)F)nc2-c2ccccc2)CC1 was read as Vaccinia mCherry inactive and VACV Venus inh inactive.
Screening O=C(CNC1=NCCS1)c1c[nH]c2ccccc12 returned Vaccinia mCherry inactive and VACV Venus inh inactive.
For COc1cc(CNc2nc(C)c(-c3ccn(C4Cc5ccccc5C4)n3)s2)cc2c1OCO2 the results were Vaccinia mCherry inactive and VACV Venus inh inactive.
